Most compounds without a hit are left out; they make up all but 4.9% or so of the library.
USP7 inh – human USP7 deubiquitinase inhibition | purified USP7, Ub-rhodamine cleavage fluorescence | Q93009 | 47,000 compounds, 0.3% hits | inhibition, % at 20 µM | AID 1645854
UCHL1 block – inhibitors of human UCHL1 deubiquitinase | 47,000 compounds, 0.2% hits | P09936 | purified UCHL1, Ub-rhodamine cleavage fluorescence | inhibition, % at 20 µM
Target sequence (P09936 whole entry, looked up): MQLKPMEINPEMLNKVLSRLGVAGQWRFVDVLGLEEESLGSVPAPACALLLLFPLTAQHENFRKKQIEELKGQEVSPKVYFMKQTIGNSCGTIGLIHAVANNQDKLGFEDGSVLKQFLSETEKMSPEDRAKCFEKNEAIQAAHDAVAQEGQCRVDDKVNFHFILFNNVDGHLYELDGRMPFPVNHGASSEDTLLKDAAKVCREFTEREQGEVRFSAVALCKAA
USP8 block – blocks human USP8 ubiquitin-rhodamine cleavage; P40818; purified USP8, Ub-rhodamine cleavage fluorescence, 30 min; inhibition, % at 20 µM; 47,000 compounds, 4.2% hits; AID 1645853
OTUD3 block – blocks human OTUD3 ubiquitin-rhodamine cleavage; Q5T2D3; purified OTUD3, Ub-rhodamine fluorescence, 2 h; inhibition, % at 25 µM; 47,000 compounds, 0.7% hits
USP10 inh – blocks human USP10 ubiquitin-rhodamine cleavage. purified USP10, Ub-rhodamine fluorescence, 60 min. inhibition, % at 20 µM. 47,000 compounds, 1.1% hits. AID 1645856
The depositor's hits bear a star. Rule as the data show it: active = inhibition above about 30%; inactive = the rest.

What do the screens show for `COc1ccccc1C(c1c(O)cc(C)n(C)c1=O)c1c(O)cc(C)n(C)c1=O`?
USP7 inh: -1; UCHL1 block: -4; USP8 block: -139; OTUD3 block: -16; USP10 inh: -2

Results for O=c1[nH]c2c(cc1CNc1ccc(Cl)cc1)c(-c1cccc(F)c1)nn2-c1ccccc1 ?
USP7 inh: 14; UCHL1 block: -1; USP8 block: -9; OTUD3 block: -8; USP10 inh: 5

Results for N#Cc1ccc(OCc2noc(-c3ccc(F)cc3)n2)cc1 ?
USP7 inh: 5; UCHL1 block: 0; USP8 block: 38*; OTUD3 block: 8; USP10 inh: 1

Results for CN1CCC(c2nnc3n2CCN(C(=O)c2ccc4c(c2)CCCC4)CC3)CC1 ?
USP7 inh: 0; UCHL1 block: -1; USP8 block: 0; OTUD3 block: 0; USP10 inh: 0

What do the screens show for `Cc1cc(NC(=O)Cn2c(=O)n(CCc3ccccc3)c(=O)c3ccccc32)n[nH]1`?
USP7 inh: -3; UCHL1 block: -1; USP8 block: 10; OTUD3 block: 5; USP10 inh: 8

What do the screens show for `O=C(NCC1(c2ccccc2)CCC1)c1nc2n(n1)-c1ccccc1S(=O)(=O)N2`?
USP7 inh: 10; UCHL1 block: 4; USP8 block: -3; OTUD3 block: 0; USP10 inh: 39*

How did CCCn1c(=O)c(-c2ccc(C(=O)NCc3ccc(OC)cc3)cc2)nc2cccnc21 do in these assays?
USP7 inh: 31*; UCHL1 block: 5; USP8 block: 65*; OTUD3 block: 23; USP10 inh: 33*

Results for COC(=O)c1cc2c(ccn2C)n1CC(=O)N1CCCC1 ?
USP7 inh: -83; UCHL1 block: -75; USP8 block: -19; OTUD3 block: -180; USP10 inh: -4

How did Cc1ccccc1Cn1c(=O)n(CCC(=O)NCc2ccco2)c(=O)c2ccccc21 do in these assays?
USP7 inh: -7; UCHL1 block: 1; USP8 block: 38*; OTUD3 block: -9; USP10 inh: 16

How did CCCCc1ccc(S(=O)(=O)N2CCN(Cc3ccc4c(c3)OCO4)CC2)cc1 do in these assays?
USP7 inh: 10; UCHL1 block: 6; USP8 block: 6; OTUD3 block: 15; USP10 inh: 8

How did COc1ccc(NC(=O)CSC2=NC3(CCCCC3)Nc3ccccc32)c(OC)c1 do in these assays?
USP7 inh: -1; UCHL1 block: 2; USP8 block: 11; OTUD3 block: -6; USP10 inh: 7

How did Cc1cccc(NC(=O)Cn2c(=O)n(Cc3ccc(C(=O)NC4CCN(Cc5ccccc5)CC4)cc3)c(=O)c3ccccc32)c1 do in these assays?
USP7 inh: 3; UCHL1 block: -5; USP8 block: -9; OTUD3 block: -49; USP10 inh: -5

Results for COc1cc2nc(CN3CCN(c4ccc(O)cc4)CC3)[nH]c(=O)c2cc1OC ?
USP7 inh: 3; UCHL1 block: 2; USP8 block: 38*; OTUD3 block: -14; USP10 inh: -2

What do the screens show for `Cc1ccc(NC(=O)Cn2cc(-c3nc(C4CC4)no3)ccc2=O)cc1C`?
USP7 inh: 7; UCHL1 block: 2; USP8 block: 11; OTUD3 block: 10; USP10 inh: 16

Results for O=C(N1CCOCC1)N1CCC2(CCCN(c3ncc(F)cn3)C2)C1 (stereo not drawn) ?
USP7 inh: -1; UCHL1 block: -2; USP8 block: -37; OTUD3 block: -19; USP10 inh: -1

Results for COCCCNC(=O)c1ccc(Cn2c(=O)c3ccccc3n(CC(=O)NCc3ccco3)c2=O)cc1 ?
USP7 inh: -2; UCHL1 block: -11; USP8 block: -22; OTUD3 block: -17; USP10 inh: -2

Results for O=C(Nc1ccc(N2CCCCC2)cc1)c1cccc(N2C(=O)CCS2(=O)=O)c1 ?
USP7 inh: -6; UCHL1 block: 4; USP8 block: 43*; OTUD3 block: 3; USP10 inh: 3

How did O=C(Cn1c(=O)n(Cc2ccc(F)cc2)c(=O)c2ncccc21)NCc1ccc(F)cc1 do in these assays?
USP7 inh: -64; UCHL1 block: -3; USP8 block: 44*; OTUD3 block: 20; USP10 inh: -1

How did COc1ccc(NCc2nnc(SCC(=O)Nc3cccc4ccccc34)n2C)cc1 do in these assays?
USP7 inh: -3; UCHL1 block: 3; USP8 block: 45*; OTUD3 block: 5; USP10 inh: 5

Results for Cc1cccc2nc(CSc3nc4ccc([N+](=O)[O-])cc4[nH]3)cn12 ?
USP7 inh: 11; UCHL1 block: 5; USP8 block: 62*; OTUD3 block: 9; USP10 inh: 61*

What do the screens show for `COc1ccccc1CNC(=O)CCCCn1c(=O)c2ccccc2n(CC(=O)Nc2ccc(C)cc2C)c1=O`?
USP7 inh: 16; UCHL1 block: 3; USP8 block: 46*; OTUD3 block: 19; USP10 inh: 50*

What do the screens show for `O=C1c2[nH]nc(-c3ccccc3O)c2C(c2ccc(O)cc2)N1Cc1ccncc1` (stereo not drawn)?
USP7 inh: 8; UCHL1 block: 0; USP8 block: 20; OTUD3 block: -4; USP10 inh: 5

Results for O=C(Nc1ccc2c(c1)OCCO2)C1CCC(Cn2cnc3ccccc3c2=O)CC1 (stereo not drawn) ?
USP7 inh: 2; UCHL1 block: 6; USP8 block: 3; OTUD3 block: 11; USP10 inh: 51*

How did CC(=O)c1ccc(NC(=O)c2ccc(N3CCCCS3(=O)=O)cc2Cl)cc1 do in these assays?
USP7 inh: 14; UCHL1 block: 9; USP8 block: 31*; OTUD3 block: 8; USP10 inh: 10

How did COc1ccccc1-c1nc(-c2cn(-c3ccccc3)nn2)no1 do in these assays?
USP7 inh: -3; UCHL1 block: 4; USP8 block: 14; OTUD3 block: 12; USP10 inh: 4

How did Cc1ccc(NC(=O)C2C3C=CC4(O3)C2C(=O)N(Cc2ccc3c(c2)OCO3)C4C(=O)NC2CCCCC2)cc1 (stereo not drawn) do in these assays?
USP7 inh: -13; UCHL1 block: -3; USP8 block: -5; OTUD3 block: 1; USP10 inh: 0

How did O=C(Nc1nnc(C2CCCCC2)s1)C1CC(=O)N(c2ccc3c(c2)OCCO3)C1 (stereo not drawn) do in these assays?
USP7 inh: 0; UCHL1 block: 2; USP8 block: 4; OTUD3 block: -3; USP10 inh: 11

What do the screens show for `Cc1cc(C(=O)NC2(O)C(=O)c3ccccc3C2=O)n(C)n1`?
USP7 inh: -96; UCHL1 block: 31*; USP8 block: 82*; OTUD3 block: 11; USP10 inh: 38*

How did O=C(/C=C/c1ccco1)c1cccc([N+](=O)[O-])c1 do in these assays?
UCHL1 block: 19; USP8 block: 50*; OTUD3 block: 47*; USP10 inh: 32*

What do the screens show for `COc1ccc(-c2nc(-c3nnn(Cc4ccc(F)cc4)c3C)no2)c(OC)c1`?
USP7 inh: 4; UCHL1 block: 3; USP8 block: 60*; OTUD3 block: 27; USP10 inh: 11

Source: PubChem
